Assay results taken from PubChem BioAssay (NCI).
This is part of a sample that, as a whole, favours compounds with a hit. Of some 83,000 tested, about 20% had one in any assay.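 Compound tested at a single concentration for 48 hours in 96-well plates; a percent growth value below 10 was scored as active.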 A number with no mark means an inactive call. The source made the active and inactive calls.

Tests used:
Assay in all cases: NCI-60 one-dose screen, 48 h (100 = growth as untreated, 0 = no growth, -100 = all killed)
Conditions in all cases: 10 µM unless noted
NCI-H23 lung = tested on: NCI-H23 lung
NCI-H226 lung = tested on: NCI-H226 lung
NCI-H322M lung = tested on: NCI-H322M lung
HOP-62 NSCLC = tested on: HOP-62 NSCLC
NCI-H460 lung = tested on: NCI-H460 lung
HOP-92 NSCLC = tested on: HOP-92 NSCLC
NCI-H522 lung = tested on: NCI-H522 lung
A549/ATCC NSCLC = tested on: A549/ATCC NSCLC
786-0 renal = tested on: 786-0 renal
COLO 205 colon = tested on: COLO 205 colon
DU-145 prostate = tested on: DU-145 prostate
K-562 leukemia = tested on: K-562 leukemia
MALME-3M melanoma = tested on: MALME-3M melanoma
MDA-MB-231 breast = tested on: MDA-MB-231 breast
RXF 393 renal = tested on: RXF 393 renal
SF-268 CNS = tested on: SF-268 CNS
SF-295 CNS = tested on: SF-295 CNS
SF-539 CNS = tested on: SF-539 CNS
UACC-257 melanoma = tested on: UACC-257 melanoma
M14 melanoma = tested on: M14 melanoma

Compound | growth (NCI-H23 lung) | growth (NCI-H226 lung) | growth (NCI-H322M lung) | growth (HOP-62 NSCLC) | growth (NCI-H460 lung) | growth (HOP-92 NSCLC) | growth (NCI-H522 lung) | growth (A549/ATCC NSCLC) | growth (786-0 renal) | growth (COLO 205 colon) | growth (DU-145 prostate) | growth (K-562 leukemia) | growth (MALME-3M melanoma) | growth (MDA-MB-231 breast) | growth (RXF 393 renal) | growth (SF-268 CNS) | growth (SF-295 CNS) | growth (SF-539 CNS) | growth (UACC-257 melanoma) | growth (M14 melanoma)
O=C1COCCN1c1ccc(NCc2cn(Cc3ccc(F)cc3)c3ccccc23)cc1 | 58.9% | -56.5% (active) | 87.3% | 62.5% | 15.4% | 68.2% | 58.1% | 48.4% | 67.1% | 5.22% (active) | 81.6% | 27.7% | 61.5% | 85.3% | -3.08% (active) | 96.2% | 44.1% | 92.1% | 27.9% | 72.7%
CSc1nc2sc3cc(Cl)c(Cl)cc3n2c(=N)c1C#N | 84.8% | 95% | 104% | 94.7% | 98.7% | 98.9% | 89.4% | 106% | 102% | 122% | 107% | 116% | 101% | 83.7% | 149% | 104% | 99% | 91.3% | 99.8% | 94.3%
COc1cc2c(c(OC)c1OC)-c1cc(I)c(O)cc1[C@@H](NC(C)=O)CC2 | 48.8% | 5.87% (active) | 70.3% | 42% | 3.02% (active) | 62.1% | -12.2% (active) | 14.9% | 29.7% | -64% (active) | 16.9% | 25.6% | 80.2% | 7.04% (active) | 37.7% | 8.91% (active) | 22.4% | -27.8% (active) | 61.9% | 14.4%
O=c1cc(-c2ccccc2)oc2c(O)c(O)ccc12 | 57.6% | 85.5% | 79% | 52.7% | 17.3% | 7.46% (active) | 43.6% | 55.5% | 65% | 90.7% | 68.4% | 63.9% | 87.2% | 71% | 72.9% | 67.6% | 64.5% | 53.1% | 85.3% | 58.8%
CC1Cc2c(ncnc2-n2cnc3ccccc32)N(C)c2ccccc21 (stereo not given) | 48.5% | 58.6% | 63.7% | 32.3% | 18.7% | 36.3% | 20% | 39.3% | 39.2% | 20.9% | 50.3% | 15.5% | 64.5% | 29.4% | 34% | 49% | 18.9% | 17% | 53.1% | 12.9%
N/C(=N\c1nc2ccccc2[nH]1)NC(=O)Cc1cccc2ccccc12 | 76.5% | 88.7% | 85.3% | 108% | 84.4% | 64.6% | 63.7% | 69.7% | 70.4% | 90.6% | 92.8% | 107% | 68.3% | 84.6% | 92% | 86.5% | 98.7% | 91.3% | 6.29% (active) | 107%
COCCCNc1nc(NC(=O)c2cc(OC)cc(OC)c2)cc(-c2cccnc2)n1 | 98.6% | 96.5% | 92.8% | 91.3% | 95.2% | 52.6% | 76.5% | 91.2% | 83.3% | 109% | 101% | 86.1% | 112% | 69.1% | 97.7% | 100% | 100% | 88.9% | 106% | 107%
Cc1cc(C)nc(SCC(=O)Nc2cccc(N=Cc3ccccc3O)c2)n1 | 98% | 93.8% | 101% | 102% | 101% | 77.4% | 86.6% | 101% | 103% | 105% | 104% | 96.2% | 101% | 89.5% | 101% | 98.7% | 102% | 100% | 103% | 98.2%
C[C@H]1[C@H](C)CC[C@]2(C(=O)O)CC[C@]3(C)C(=CC[C@@H]4[C@@]5(C)C/C(=C/c6cccnc6)[C@H](O)C(C)(C)[C@@H]5CC[C@]43C)[C@H]12 | 14.3% [100 µM] | -24.2% [100 µM] (active) | -16.4% [100 µM] (active) | -29.1% [100 µM] (active) | -31.1% [100 µM] (active) | -3.06% [100 µM] (active) | -4.55% [100 µM] (active) | 8.85% [100 µM] (active) | 1.92% [100 µM] (active) | -80.4% [100 µM] (active) | 5% [100 µM] (active) | 13.3% [100 µM] | -24.2% [100 µM] (active) | -17.6% [100 µM] (active) | -13.3% [100 µM] (active) | 21.8% [100 µM] | -27.3% [100 µM] (active) | -42.1% [100 µM] (active) | 0.776% [100 µM] (active) | 1.69% [100 µM] (active)
CCCCC(CC)COC(=O)C[N+](C)(C)CCOC(c1ccccc1)c1ccccc1 (stereo not given) | 42% | 54.1% | 88.7% | 60.6% | 65.2% | -12.2% (active) | -24.5% (active) | 88.3% | 77.7% | -28% (active) | 85.1% | 14.6% | 30.8% | 29.3% | -4.09% (active) | 49% | 74.4% | 69.7% | 2.69% (active) | 20.3%
Cc1ccc(N)c(O)c1 | 86.2% | 97.5% | 91% | 91.7% | 100% | 68.1% | 73.8% | 85.4% | 90.8% | 132% | 115% | 94.3% | 72.4% | 81.7% | 82.1% | 103% | 121% | 99.1% | 80.6% | 85.6%
Nc1cc(C(=O)O)[nH]c(=S)n1 | 95.2% | 95.2% | 98.1% | 106% | 105% | 67.7% | 96.7% | 98.5% | 100% | 112% | 106% | 115% | 89.8% | 100% | 96.9% | 98.6% | 101% | 104% | 93.3% | 93.7%
O=C1Nc2ccccc2/C1=C/C(=O)c1ccc(N2CCOCC2)cc1 | 87.4% | 100% | 104% | 100% | 101% | 71.9% | 35.7% | 96% | 94.1% | 101% | 74% | 75% | 75.9% | 88.4% | 92.2% | 86.5% | 99.1% | 90.8% | 95.7% | 99.7%
C/C=C/C1OC23CCCCC2C(C#N)(C(=N)O3)C1(C#N)C#N (stereo not given) | 101% | 103% | 102% | 103% | 101% | 117% | 74.1% | 104% | 105% | 91.6% | 95.1% | 94.7% | 99% | 110% | 116% | 97.6% | 110% | 98.2% | 93.3% | 92.8%
CC[C@]12C=CCN3CC[C@@]4(c5ccc(OC)cc5N(C)[C@H]4[C@@](O)(C(=O)OC)[C@@H]1OC(=O)CCC(=O)O[C@H]1CC[C@H]4[C@@H]5CCC6=CC(=O)CC[C@@H]6[C@H]5CC[C@]14C)[C@@H]32 | 12.9% [100 µM] | -18.3% [100 µM] (active) | 36.1% [100 µM] | 21.9% [100 µM] | 1.51% [100 µM] (active) | -20.3% [100 µM] (active) | 3.35% [100 µM] (active) | 14.5% [100 µM] | 10.2% [100 µM] | -87.6% [100 µM] (active) | 26% [100 µM] | 7.54% [100 µM] (active) | -16.4% [100 µM] (active) | -39.4% [100 µM] (active) | -27.5% [100 µM] (active) | 31.9% [100 µM] | 4.5% [100 µM] (active) | -40.4% [100 µM] (active) | 14.8% [100 µM] | 1.67% [100 µM] (active)
